Experimental data from PubChem BioAssay (EPA / NIEHS).
Records with an inconclusive call do not appear. Calls of active or inactive are those of the source. Rule for the calls: active = hit-call score of the fitted dose curve at least 0.9, where 1 is the maximum; inconclusive = response in the unintended direction; inactive = score below 0.9.

Assays:
[1] = ATG_M_32_XSP1: Attagene TRANS-FACTORIAL Multi-Species (XSP1) HepG2 Assay for M32 Transcription Factor (Internal Marker) (AID 2283799)
Procedure, shortened: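 HepG2 cells transiently transfected with multi-species TRANS reporter units, dosed 24 h with 3 nM 6-alpha-fluorotestosterone present. Internal-marker reporter mRNA quantified by RT-PCR and capillary electrophoresis; positive-direction fit versus DMSO.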

[2] = test system: zebrafish Peroxisome Proliferator-activated Receptor gamma (PPARg), gene 557037; test: ATG_zfPPARg_XSP1: Attagene TRANS-FACTORIAL Multi-Species (XSP1) HepG2 Assay for zebrafish Peroxisome Proliferator-activated Receptor gamma (PPARg) (AID 2283801)
Procedure, shortened: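 HepG2 cells transiently transfected with GAL4-UAS reporter units including a zebrafish PPARg–GAL4 chimera, dosed 24 h with 3 nM 6-alpha-fluorotestosterone present. Reporter mRNA quantified by RT-PCR, FAM labelling, HpaI digestion and capillary electrophoresis; induction versus DMSO.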

[3] = molecular target: mouse Peroxisome Proliferator-activated Receptor gamma (PPARg), Pparg (gene 19016) (UniProt P37238); test: ATG_mPPARg_XSP1: Attagene TRANS-FACTORIAL Multi-Species (XSP1) HepG2 Assay for mouse Peroxisome Proliferator-activated Receptor gamma (PPARg) (AID 2283802)
Chain of mouse Peroxisome Proliferator-activated Receptor gamma (PPARg), Pparg (gene 19016) (P37238 whole entry, looked up, the tested form may be a part): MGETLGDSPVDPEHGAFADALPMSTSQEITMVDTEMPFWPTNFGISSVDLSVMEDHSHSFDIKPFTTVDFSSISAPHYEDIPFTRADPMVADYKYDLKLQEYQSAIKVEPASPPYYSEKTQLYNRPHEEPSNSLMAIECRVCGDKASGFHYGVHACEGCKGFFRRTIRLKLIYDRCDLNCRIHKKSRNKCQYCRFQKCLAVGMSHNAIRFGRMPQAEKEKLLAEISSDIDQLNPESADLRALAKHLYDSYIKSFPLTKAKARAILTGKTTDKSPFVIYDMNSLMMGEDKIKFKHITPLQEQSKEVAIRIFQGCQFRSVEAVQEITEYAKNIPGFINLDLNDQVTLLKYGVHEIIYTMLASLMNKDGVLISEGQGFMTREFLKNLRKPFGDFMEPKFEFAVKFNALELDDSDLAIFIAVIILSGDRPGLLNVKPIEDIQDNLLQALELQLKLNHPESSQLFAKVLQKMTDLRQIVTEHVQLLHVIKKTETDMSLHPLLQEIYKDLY
Procedure, shortened: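 HepG2 cells transiently transfected with GAL4-UAS reporter units driven by mouse PPARg–GAL4 chimera; 3 nM 6-alpha-fluorotestosterone present. After 24 h dosing, reporter mRNA quantified by RT-PCR, fluorescent labelling and capillary electrophoresis; gain of signal versus DMSO.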

[4] = molecular target: Nuclear receptor subfamily 1 group I member 2 (Mus musculus) (UniProt O54915); test: ATG_mPXR_XSP1: Attagene TRANS-FACTORIAL Multi-Species (XSP1) HepG2 Assay for mouse Pregnane X Receptor (PXR) (AID 2283803)
Chain of Nuclear receptor subfamily 1 group I member 2 (Mus musculus) (O54915 whole entry, looked up, the tested form may be a part): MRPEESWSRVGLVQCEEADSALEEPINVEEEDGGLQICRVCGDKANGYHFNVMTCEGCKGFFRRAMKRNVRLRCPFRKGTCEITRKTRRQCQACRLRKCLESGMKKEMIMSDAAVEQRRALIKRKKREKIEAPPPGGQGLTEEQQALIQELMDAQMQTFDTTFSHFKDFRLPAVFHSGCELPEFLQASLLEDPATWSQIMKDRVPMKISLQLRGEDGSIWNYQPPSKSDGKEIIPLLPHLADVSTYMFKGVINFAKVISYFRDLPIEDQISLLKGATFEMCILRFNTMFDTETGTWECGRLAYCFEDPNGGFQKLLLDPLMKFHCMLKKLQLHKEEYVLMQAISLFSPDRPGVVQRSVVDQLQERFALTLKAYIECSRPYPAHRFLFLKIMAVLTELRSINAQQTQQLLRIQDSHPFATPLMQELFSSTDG
Procedure, shortened: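 Transiently transfected HepG2 cells expressing a receptor-Gal4 chimera drive a GAL4-UAS reporter; 3 nM 6-alpha-fluorotestosterone included. Reporter mRNA read 24 h post-dose by RT-PCR and capillary electrophoresis; gain of signal relative to DMSO.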

[5] = molecular target: frog Thyroid hormone Receptor alpha (TRa), thra-a (gene 397942) (UniProt P15204); test: ATG_frTRa_XSP1: Attagene TRANS-FACTORIAL Multi-Species (XSP1) HepG2 Assay for frog Thyroid hormone Receptor alpha (TRa) (AID 2283804)
Procedure, shortened: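 HepG2 cells transiently transfected with frog TRa-GAL4 chimeric reporter units, dosed 24 hr with 3 nM 6-alpha-fluorotestosterone present; reporter mRNA quantified by RT-PCR, fluorescent labelling and capillary electrophoresis, gain of signal versus DMSO.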

[6] = molecular target: human Thyroid hormone Receptor alpha (TRa), THRA (gene 7067) (UniProt P10827); test: ATG_hTRa_XSP1: Attagene TRANS-FACTORIAL Multi-Species (XSP1) HepG2 Assay for human Thyroid hormone Receptor alpha (TRa) (AID 2283805)
Procedure, shortened: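 HepG2 cells transiently transfected with GAL4-UAS reporter units expressing chimeric NR-Gal4 proteins, dosed 24 hours with 3 nM 6-alpha-fluorotestosterone present. Reporter mRNA measured by RT-PCR and capillary electrophoresis; gain of signal fitted versus DMSO.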

[7] = test system: turtle Thyroid Hormone Receptor, alpha (TRa), gene 101949057; test: ATG_trTRa_XSP1: Attagene TRANS-FACTORIAL Multi-Species (XSP1) HepG2 Assay for turtle Thyroid Hormone Receptor, alpha (TRa) (AID 2283806)
Procedure, shortened: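 HepG2 cells transiently transfected with GAL4-UAS reporter units and chimeric receptor-Gal4 constructs, with 3 nM 6-alpha-fluorotestosterone present. Reporter mRNA was quantified 24 h after dosing by RT-PCR, 6-FAM labelling and capillary electrophoresis; gain of signal versus DMSO.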

[8] = molecular target: zebrafish Thyroid Hormone Receptor alpha (TRa), thraa (gene 30670) (UniProt Q98867); test: ATG_zfTRa_XSP1: Attagene TRANS-FACTORIAL Multi-Species (XSP1) HepG2 Assay for zebrafish Thyroid Hormone Receptor alpha (TRa) (AID 2283807)
Chain of zebrafish Thyroid Hormone Receptor alpha (TRa), thraa (gene 30670) (Q98867 whole entry, looked up, the tested form may be a part): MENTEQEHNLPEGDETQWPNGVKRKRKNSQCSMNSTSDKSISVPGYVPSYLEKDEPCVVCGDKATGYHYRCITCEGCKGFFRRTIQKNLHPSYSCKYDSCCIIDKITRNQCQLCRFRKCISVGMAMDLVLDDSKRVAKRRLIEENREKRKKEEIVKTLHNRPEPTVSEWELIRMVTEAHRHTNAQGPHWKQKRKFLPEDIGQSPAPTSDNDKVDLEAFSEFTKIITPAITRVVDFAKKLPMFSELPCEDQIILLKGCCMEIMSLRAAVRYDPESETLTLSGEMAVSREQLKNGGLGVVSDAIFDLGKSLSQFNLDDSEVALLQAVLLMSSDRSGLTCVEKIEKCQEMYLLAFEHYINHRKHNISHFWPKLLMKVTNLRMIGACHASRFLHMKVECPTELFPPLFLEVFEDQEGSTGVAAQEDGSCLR
Procedure, shortened: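 HepG2 cells transiently transfected with GAL4-UAS reporter units including a zebrafish TRa–Gal4 chimera, dosed 24 h with 3 nM 6-alpha-fluorotestosterone present. Reporter mRNA quantified by RT-PCR and capillary electrophoresis; gain versus DMSO.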

[9] = molecular target: human Thyroid hormone Receptor beta (TRb), THRB (gene 7068) (UniProt P10828); test: ATG_hTRb_XSP1: Attagene TRANS-FACTORIAL Multi-Species (XSP1) HepG2 Assay for human Thyroid hormone Receptor beta (TRb) (AID 2283808)
Chain of human Thyroid hormone Receptor beta (TRb), THRB (gene 7068) (P10828 whole entry, looked up, the tested form may be a part): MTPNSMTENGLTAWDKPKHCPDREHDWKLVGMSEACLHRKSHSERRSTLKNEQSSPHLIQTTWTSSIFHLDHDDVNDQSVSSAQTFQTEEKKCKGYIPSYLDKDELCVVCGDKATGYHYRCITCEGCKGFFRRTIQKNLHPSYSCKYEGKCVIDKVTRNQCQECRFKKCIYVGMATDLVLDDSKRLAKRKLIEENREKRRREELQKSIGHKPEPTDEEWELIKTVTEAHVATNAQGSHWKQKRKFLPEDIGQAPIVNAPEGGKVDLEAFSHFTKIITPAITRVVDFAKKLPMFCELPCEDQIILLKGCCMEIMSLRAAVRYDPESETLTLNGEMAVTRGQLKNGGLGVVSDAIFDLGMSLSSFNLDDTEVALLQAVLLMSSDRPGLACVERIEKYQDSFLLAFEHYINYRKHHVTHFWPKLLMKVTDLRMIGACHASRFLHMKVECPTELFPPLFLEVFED
Procedure, shortened: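 HepG2 cells transiently transfected with reporter units driving GAL4-UAS reporters for chimeric NR-Gal4 proteins; 24 h chemical exposure with 3 nM 6-alpha-fluorotestosterone present. Reporter mRNA quantified by RT-PCR and capillary electrophoresis, gain of signal versus DMSO.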

[10] = molecular target: zebrafish Thyroid Hormone Receptor beta (TRb), thrb (gene 30607) (UniProt Q9PVE4); test: ATG_zfTRb_XSP1: Attagene TRANS-FACTORIAL Multi-Species (XSP1) HepG2 Assay for zebrafish Thyroid Hormone Receptor beta (TRb) (AID 2283809)
Chain of zebrafish Thyroid Hormone Receptor beta (TRb), thrb (gene 30607) (Q9PVE4 whole entry, looked up, the tested form may be a part): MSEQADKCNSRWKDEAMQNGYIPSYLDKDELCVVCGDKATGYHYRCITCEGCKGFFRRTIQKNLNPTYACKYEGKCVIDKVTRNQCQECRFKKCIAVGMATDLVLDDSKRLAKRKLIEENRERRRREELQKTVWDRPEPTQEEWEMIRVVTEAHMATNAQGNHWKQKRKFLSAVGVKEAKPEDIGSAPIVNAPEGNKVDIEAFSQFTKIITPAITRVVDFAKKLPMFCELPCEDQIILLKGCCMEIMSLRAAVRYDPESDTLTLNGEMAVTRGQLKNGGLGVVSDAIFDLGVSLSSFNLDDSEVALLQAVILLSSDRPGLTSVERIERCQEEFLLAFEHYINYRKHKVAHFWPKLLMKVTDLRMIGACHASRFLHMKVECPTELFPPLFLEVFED
Procedure, shortened: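 HepG2 cells transiently transfected with multiplexed GAL4-UAS reporter units expressing chimeric zebrafish TRb–Gal4. Dosed 24 h with 3 nM 6-alpha-fluorotestosterone present; reporter mRNA measured by RT-PCR, HpaI digestion and capillary electrophoresis; gain of signal versus DMSO.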

[11] = ATG_M_06_XSP2: Attagene TRANS-FACTORIAL Multi-Species (XSP2) HepG2 Assay for M06 Transcription Factor (Internal Marker) (AID 2283811);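 note: hits are increases in signal above the DMSO baseline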
Procedure, shortened: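 HepG2, multiplexed reporter transfection; 24 h dosing; AR stimulated with 3 nM 6-alpha-fluorotestosterone + 1.5 nM norgestrel; RNA → RT-PCR → 6-FAM primer extension → HpaI → CE. Positive direction vs DMSO.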

[12] = test system: turtle Estrogen Receptor (ERa), gene 101933533; test: ATG_trERa_XSP2: Attagene TRANS-FACTORIAL Multi-Species (XSP2) HepG2 Assay for turtle Estrogen Receptor (ERa) (AID 2283812);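 note: human HepG2 liver cells transiently expressing turtle ERa-Gal4 chimeric receptor; actives raise reporter signal above DMSO so AC50 reflects agonist activity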
Procedure, shortened: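 HepG2 cells transiently transfected with GAL4-UAS reporter units expressing turtle ERa-Gal4 chimera. Reporter mRNA measured after 24 h dosing by RT-PCR, fluorescent labelling and capillary electrophoresis; gain of signal fitted versus DMSO.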

[13] = molecular target: Estrogen receptor beta (Homo sapiens) (UniProt Q92731); test: ATG_hERb_XSP2: Attagene TRANS-FACTORIAL Multi-Species (XSP2) HepG2 Assay for human Estrogen Receptor (ERb) (AID 2283813);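 note: actives raise reporter mRNA above DMSO so AC50 reflects agonist induction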
Chain of Estrogen receptor beta (Homo sapiens) (Q92731 whole entry, looked up, the tested form may be a part): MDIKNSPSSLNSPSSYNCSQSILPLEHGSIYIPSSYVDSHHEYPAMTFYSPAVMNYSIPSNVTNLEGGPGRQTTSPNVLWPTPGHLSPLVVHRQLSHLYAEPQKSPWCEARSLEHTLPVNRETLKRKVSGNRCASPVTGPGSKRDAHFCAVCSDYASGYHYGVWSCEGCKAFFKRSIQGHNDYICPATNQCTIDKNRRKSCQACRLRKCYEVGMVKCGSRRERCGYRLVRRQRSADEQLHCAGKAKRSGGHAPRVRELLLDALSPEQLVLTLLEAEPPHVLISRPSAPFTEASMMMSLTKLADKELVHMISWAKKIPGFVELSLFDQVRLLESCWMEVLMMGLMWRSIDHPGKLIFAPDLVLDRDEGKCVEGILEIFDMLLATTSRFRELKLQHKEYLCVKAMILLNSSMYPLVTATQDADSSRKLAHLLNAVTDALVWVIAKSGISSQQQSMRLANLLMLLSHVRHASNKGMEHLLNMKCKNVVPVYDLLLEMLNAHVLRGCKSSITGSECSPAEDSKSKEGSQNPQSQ
Procedure, shortened: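 HepG2 cells transiently transfected with GAL4-UAS reporter units and chimeric human ERb-Gal4, 24 h exposure. Reporter mRNA quantified by RT-PCR with FAM labelling, HpaI digestion and capillary electrophoresis; gain of signal versus DMSO.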

[14] = molecular target: chicken Estrogen Receptor (ERa), ESR1 (gene 396099) (UniProt P06212); test: ATG_chERa_XSP2: Attagene TRANS-FACTORIAL Multi-Species (XSP2) HepG2 Assay for chicken Estrogen Receptor (ERa) (AID 2283817);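 note: actives raise reporter signal above DMSO so AC50 reflects ER activation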
Chain of chicken Estrogen Receptor (ERa), ESR1 (gene 396099) (P06212 whole entry, looked up, the tested form may be a part): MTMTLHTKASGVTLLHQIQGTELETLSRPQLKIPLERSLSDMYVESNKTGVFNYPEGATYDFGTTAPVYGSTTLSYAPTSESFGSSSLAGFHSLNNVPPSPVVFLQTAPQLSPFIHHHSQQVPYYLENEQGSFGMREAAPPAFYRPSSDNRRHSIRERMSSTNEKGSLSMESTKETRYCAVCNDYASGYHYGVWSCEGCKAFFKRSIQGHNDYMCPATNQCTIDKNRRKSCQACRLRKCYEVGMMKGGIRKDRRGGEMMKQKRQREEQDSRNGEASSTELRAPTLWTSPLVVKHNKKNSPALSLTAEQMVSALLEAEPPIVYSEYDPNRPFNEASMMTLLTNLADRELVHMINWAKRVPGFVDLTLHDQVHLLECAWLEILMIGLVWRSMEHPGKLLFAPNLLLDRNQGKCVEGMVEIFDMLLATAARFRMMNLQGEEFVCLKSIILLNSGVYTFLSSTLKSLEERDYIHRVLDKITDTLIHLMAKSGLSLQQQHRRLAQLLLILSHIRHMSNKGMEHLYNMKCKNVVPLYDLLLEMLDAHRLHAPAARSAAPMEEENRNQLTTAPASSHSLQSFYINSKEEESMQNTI
Procedure, shortened: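 Transient MRTU transfection of HepG2 → 24 h chemical dosing → TriZol RNA, oligo(dT) RT → PCR, 6-FAM primer extension, HpaI digest → CE quantitation of chicken ERa-Gal4-driven reporter mRNA. Positive direction vs DMSO.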

[15] = test system: turtle Androgen Receptor (AR), gene 101947425; test: ATG_trAR_XSP2: Attagene TRANS-FACTORIAL Multi-Species (XSP2) HepG2 Assay for turtle Androgen Receptor (AR) (AID 2283815)
Procedure, shortened: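 HepG2 cells transiently transfected with GAL4-UAS reporter units for chimeric NR-Gal4 receptors; 24 h dosing in presence of 3 nM 6-alpha-fluorotestosterone and 1.5 nM norgestrel. Reporter mRNA by RT-PCR and capillary electrophoresis, gain of signal versus DMSO.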

[16] = molecular target: zebrafish Estrogen Receptor (ER1), esr1 (gene 259252) (UniProt P57717); test: ATG_zfER1_XSP2: Attagene TRANS-FACTORIAL Multi-Species (XSP2) HepG2 Assay for zebrafish Estrogen Receptor (ER1) (AID 2283816)
Chain of zebrafish Estrogen Receptor (ER1), esr1 (gene 259252) (P57717 whole entry, looked up, the tested form may be a part): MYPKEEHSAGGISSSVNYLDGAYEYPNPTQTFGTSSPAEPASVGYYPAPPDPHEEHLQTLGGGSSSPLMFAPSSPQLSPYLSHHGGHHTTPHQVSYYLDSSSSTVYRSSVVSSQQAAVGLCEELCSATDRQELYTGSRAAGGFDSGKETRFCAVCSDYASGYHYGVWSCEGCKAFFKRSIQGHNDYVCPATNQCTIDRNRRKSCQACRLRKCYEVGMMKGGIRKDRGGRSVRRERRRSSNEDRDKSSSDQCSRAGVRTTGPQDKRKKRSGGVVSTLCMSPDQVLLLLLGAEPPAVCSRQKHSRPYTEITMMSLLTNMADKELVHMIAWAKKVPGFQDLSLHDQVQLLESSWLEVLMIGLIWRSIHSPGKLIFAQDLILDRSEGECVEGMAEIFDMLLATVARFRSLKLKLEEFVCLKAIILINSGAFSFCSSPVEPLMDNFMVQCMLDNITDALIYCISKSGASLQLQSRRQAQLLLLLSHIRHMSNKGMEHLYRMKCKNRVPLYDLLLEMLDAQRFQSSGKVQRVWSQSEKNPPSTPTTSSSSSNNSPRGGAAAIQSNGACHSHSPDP
Procedure, shortened: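 HepG2 cells transiently transfected with a GAL4-UAS reporter and a chimeric zebrafish ER1-Gal4 construct, dosed 24 h. Reporter mRNA quantified by RT-PCR, labelling, HpaI digestion and capillary electrophoresis, relative to DMSO.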

[17] = test system: zebrafish Estrogen Receptor (ER2a), gene 317734; test: ATG_zfER2a_XSP2: Attagene TRANS-FACTORIAL Multi-Species (XSP2) HepG2 Assay for zebrafish Estrogen Receptor (ER2a) (AID 2283818);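 note: hits raise reporter mRNA so AC50 reflects activation of zebrafish ER2a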
Procedure, shortened: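 HepG2 cells transiently transfected with GAL4-UAS reporter units and chimeric zebrafish ER2a-Gal4, exposed 24 h; medium contains 3 nM 6-alpha-fluorotestosterone and 1.5 nM norgestrel. Reporter mRNA quantified by RT-PCR, HpaI digestion, capillary electrophoresis; gain versus DMSO.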

[18] = molecular target: Peroxisome proliferator-activated receptor gamma (Homo sapiens) (UniProt P37231); test: ATG_hPPARg_XSP1: Attagene TRANS-FACTORIAL Multi-Species (XSP1) HepG2 Assay for human Peroxisome Proliferator-activated Receptor gamma (PPARg) (AID 2283800)
Procedure, shortened: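 HepG2 cells transiently transfected with GAL4-UAS reporter units carrying chimeric NR-Gal4 proteins; 3 nM 6-alpha-fluorotestosterone present. After 24 h dosing, reporter mRNA quantified by RT-PCR and capillary electrophoresis; gain of signal relative to DMSO.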

[19] = ATG_XTT_Cytotoxicity_XSP1: Cytotoxicity Assessment in the Attagene TRANS-FACTORIAL Multi-Species (XSP1) HepG2 Assay (AID 2283810)
Procedure, shortened: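 XTT viability readout taken at 24 hours post-dosing in HepG2 liver cells co-treated with 3 nM 6-alpha-fluorotestosterone. Signal loss relative to DMSO controls reflects cytotoxicity.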

[20] = molecular target: GAL4 Transcription Factor (Internal Marker), GAL4 (gene 855828) (UniProt P04386); test: ATG_GAL4_XSP2: Attagene TRANS-FACTORIAL Multi-Species (XSP2) HepG2 Assay for GAL4 Transcription Factor (Internal Marker) (AID 2283814);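 note: GAL4 reporter mRNA background control in MRTU transfected cells not a receptor target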
Chain of GAL4 Transcription Factor (Internal Marker), GAL4 (gene 855828) (P04386 whole entry, looked up, the tested form may be a part): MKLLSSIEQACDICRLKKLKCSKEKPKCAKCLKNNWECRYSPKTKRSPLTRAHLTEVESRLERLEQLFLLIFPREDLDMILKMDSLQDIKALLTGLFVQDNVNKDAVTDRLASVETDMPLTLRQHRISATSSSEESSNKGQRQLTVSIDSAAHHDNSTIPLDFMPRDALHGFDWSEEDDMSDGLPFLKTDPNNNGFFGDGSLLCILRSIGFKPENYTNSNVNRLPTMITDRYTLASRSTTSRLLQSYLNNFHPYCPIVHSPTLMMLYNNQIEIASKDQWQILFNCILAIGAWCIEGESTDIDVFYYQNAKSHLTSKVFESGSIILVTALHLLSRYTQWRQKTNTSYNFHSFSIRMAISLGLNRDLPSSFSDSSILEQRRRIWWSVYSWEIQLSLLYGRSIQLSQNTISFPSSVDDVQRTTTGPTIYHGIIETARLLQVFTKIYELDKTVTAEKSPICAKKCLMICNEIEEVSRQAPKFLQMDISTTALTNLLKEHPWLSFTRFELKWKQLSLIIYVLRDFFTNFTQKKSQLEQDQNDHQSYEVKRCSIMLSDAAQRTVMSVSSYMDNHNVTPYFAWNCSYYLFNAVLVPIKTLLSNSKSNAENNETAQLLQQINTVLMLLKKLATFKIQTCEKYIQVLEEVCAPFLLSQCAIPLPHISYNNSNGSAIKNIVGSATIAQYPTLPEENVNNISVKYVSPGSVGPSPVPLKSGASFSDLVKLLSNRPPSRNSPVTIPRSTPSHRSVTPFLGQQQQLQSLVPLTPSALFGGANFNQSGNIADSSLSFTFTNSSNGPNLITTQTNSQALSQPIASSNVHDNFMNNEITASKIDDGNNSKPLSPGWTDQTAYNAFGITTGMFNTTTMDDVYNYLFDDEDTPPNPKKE
Procedure, shortened: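 HepG2 cells transiently transfected with GAL4-UAS reporter units, stimulated with 3 nM 6-alpha-fluorotestosterone plus 1.5 nM norgestrel, dosed 24 h. Reporter mRNA by RT-PCR/capillary electrophoresis; gain-of-signal fit versus DMSO, background control.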

Measured: AC50

CC(C)(c1cc(Br)c(O)c(Br)c1)c1cc(Br)c(O)c(Br)c1
inactive: [1] | [4] | [7] | [8] | [9] | [11] | [12] | [13] | [14]
active: [2] 9.55 µM | [3] 2.06 µM | [5] 3.79 µM | [6] 3.39 µM | [10] 13.9 µM

O=C(O)Cc1cc(I)c(Oc2ccc(O)c(I)c2)c(I)c1
inactive: [11] | [12] | [13] | [15] | [16] | [14] | [17]

Cc1c2ccccc2c(C)c2c1ccc1ccccc12
inactive: [1] | [11] | [20] | [15] | [16] | [17]
active: [18] 23.2 µM | [3] 13.8 µM | [4] 0.828 µM | [10] 60.9 µM | [19] 33.2 µM | [12] 1.53 µM | [13] 24.7 µM | [14] 8.83 µM
